Experimental data published in paper PMC7862700, “An all-to-all approach to the identification of sequence-specific readers for epigenetic DNA modifications on cytosine”.

Columns and labels:
Assay in all cases: DAPPL (digital affinity profiling via proximity ligation, sequencing); 10 mM Tris-HCl pH 7.5, 50 mM NaCl, 1 mM DTT, 4% glycerol, room temperature, 30 min; GST-TFs on glutathione beads, 16-mer random dsDNA library, 0.1% formaldehyde crosslink after washing; high values mean tight binding
FLI1 = target: T1, FLI1 (Homo sapiens, UniProt Q01543 1-452); conditions: protein: recombinant; tags: N-terminal GST; dsDNA, one strand shown
T1 sequence: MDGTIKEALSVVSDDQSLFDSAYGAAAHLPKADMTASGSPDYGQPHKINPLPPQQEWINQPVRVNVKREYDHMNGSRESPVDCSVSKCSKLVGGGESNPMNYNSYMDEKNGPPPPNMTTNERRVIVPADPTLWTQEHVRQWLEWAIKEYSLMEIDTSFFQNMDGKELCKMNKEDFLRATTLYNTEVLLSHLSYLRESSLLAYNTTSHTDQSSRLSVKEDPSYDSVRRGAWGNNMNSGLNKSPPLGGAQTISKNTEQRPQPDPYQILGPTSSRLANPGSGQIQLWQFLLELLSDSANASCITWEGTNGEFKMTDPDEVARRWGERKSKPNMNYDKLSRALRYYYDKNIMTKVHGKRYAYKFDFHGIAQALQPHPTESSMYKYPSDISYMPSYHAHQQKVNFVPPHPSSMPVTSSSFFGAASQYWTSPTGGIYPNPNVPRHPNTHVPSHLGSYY
How it was run: (§1)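 GST fusions of human transcription factors were expressed in yeast and captured with glutathione beads. Once given DNA barcodes and pooled alongside a tag-only sample, they were incubated for 30 min at room temperature with 200 nmole of a random double-stranded 16-mer DNA library in Tris/NaCl/DTT/glycerol buffer, then washed, crosslinked (0.1% formaldehyde), proximity-ligated, PCR-amplified and sequenced on an Illumina NextSeq500. The binding signal of each hexamer is its read frequency for a factor divided by its frequency for the tag-only sample.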

ELK1 = target: T2, ELK1 (Homo sapiens, UniProt P19419 1-428); conditions: protein: recombinant; tags: N-terminal GST; dsDNA, one strand shown
T2 sequence: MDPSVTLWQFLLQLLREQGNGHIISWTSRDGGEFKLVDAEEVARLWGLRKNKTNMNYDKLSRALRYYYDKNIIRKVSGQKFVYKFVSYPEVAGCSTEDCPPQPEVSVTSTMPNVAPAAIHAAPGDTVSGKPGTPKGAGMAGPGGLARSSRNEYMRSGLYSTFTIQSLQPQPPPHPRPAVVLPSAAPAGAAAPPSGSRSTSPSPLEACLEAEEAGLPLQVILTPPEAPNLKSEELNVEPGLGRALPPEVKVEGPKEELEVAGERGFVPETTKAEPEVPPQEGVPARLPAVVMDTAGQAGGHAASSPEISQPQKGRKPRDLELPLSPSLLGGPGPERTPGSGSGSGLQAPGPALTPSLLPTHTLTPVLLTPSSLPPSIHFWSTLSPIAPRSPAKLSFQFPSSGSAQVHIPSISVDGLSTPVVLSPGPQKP
How it was run: as §1

GABPA = target: T3, GABPA (Homo sapiens, UniProt Q06546 1-454); conditions: protein: recombinant; tags: N-terminal GST; dsDNA, one strand shown
T3 sequence: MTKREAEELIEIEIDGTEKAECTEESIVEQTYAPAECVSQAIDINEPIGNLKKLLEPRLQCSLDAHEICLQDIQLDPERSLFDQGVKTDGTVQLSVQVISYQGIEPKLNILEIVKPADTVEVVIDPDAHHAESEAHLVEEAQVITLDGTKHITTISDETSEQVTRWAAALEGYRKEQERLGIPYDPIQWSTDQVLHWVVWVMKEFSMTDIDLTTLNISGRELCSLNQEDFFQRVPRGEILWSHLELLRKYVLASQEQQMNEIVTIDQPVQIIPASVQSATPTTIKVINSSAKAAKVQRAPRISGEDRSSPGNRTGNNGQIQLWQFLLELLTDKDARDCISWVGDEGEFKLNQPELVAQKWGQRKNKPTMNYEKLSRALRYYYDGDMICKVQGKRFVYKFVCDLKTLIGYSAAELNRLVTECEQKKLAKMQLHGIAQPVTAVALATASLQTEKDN
How it was run: as §1

ERG = target: T4, ERG (Homo sapiens, UniProt P11308 1-479); conditions: protein: recombinant; tags: N-terminal GST; dsDNA, one strand shown
T4 sequence: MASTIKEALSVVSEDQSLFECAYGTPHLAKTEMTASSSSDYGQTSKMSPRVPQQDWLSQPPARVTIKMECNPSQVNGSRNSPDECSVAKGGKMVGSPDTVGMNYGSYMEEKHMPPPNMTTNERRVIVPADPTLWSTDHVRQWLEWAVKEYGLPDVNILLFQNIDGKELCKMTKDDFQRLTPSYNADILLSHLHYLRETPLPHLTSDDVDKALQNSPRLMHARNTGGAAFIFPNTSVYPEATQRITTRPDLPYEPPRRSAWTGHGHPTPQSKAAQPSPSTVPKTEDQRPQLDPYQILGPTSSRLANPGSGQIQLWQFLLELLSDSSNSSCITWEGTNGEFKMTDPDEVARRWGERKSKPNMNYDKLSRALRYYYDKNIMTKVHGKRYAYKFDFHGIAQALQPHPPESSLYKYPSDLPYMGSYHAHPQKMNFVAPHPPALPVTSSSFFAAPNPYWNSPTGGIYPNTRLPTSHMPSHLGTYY
How it was run: as §1

ELF1 = ELF1 (Homo sapiens, UniProt P32519 1-619); conditions: protein: recombinant; tags: N-terminal GST; dsDNA, one strand shown
How it was run: as §1

EHF = target: T5, EHF (Homo sapiens, UniProt Q9NZC4 1-300); conditions: protein: recombinant; tags: N-terminal GST; dsDNA, one strand shown
T5 sequence: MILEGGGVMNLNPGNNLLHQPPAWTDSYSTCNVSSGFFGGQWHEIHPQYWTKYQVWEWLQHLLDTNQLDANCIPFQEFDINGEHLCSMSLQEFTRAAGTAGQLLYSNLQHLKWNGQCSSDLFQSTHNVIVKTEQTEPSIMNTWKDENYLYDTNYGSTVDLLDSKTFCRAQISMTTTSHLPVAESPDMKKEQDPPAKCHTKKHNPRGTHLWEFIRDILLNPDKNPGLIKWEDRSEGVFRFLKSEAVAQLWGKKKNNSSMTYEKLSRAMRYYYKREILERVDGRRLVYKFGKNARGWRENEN
How it was run: as §1

SPI1 = SPI1 (Homo sapiens, UniProt P17947 1-270); conditions: protein: recombinant; tags: N-terminal GST; dsDNA, one strand shown
How it was run: as §1

SPIB = SPIB (Homo sapiens, UniProt Q01892 1-262); conditions: protein: recombinant; tags: N-terminal GST; dsDNA, one strand shown
How it was run: as §1

ELK3 = target: T6, ELK3 (Homo sapiens, UniProt P41970 1-407); conditions: protein: recombinant; tags: N-terminal GST; dsDNA, one strand shown
T6 sequence: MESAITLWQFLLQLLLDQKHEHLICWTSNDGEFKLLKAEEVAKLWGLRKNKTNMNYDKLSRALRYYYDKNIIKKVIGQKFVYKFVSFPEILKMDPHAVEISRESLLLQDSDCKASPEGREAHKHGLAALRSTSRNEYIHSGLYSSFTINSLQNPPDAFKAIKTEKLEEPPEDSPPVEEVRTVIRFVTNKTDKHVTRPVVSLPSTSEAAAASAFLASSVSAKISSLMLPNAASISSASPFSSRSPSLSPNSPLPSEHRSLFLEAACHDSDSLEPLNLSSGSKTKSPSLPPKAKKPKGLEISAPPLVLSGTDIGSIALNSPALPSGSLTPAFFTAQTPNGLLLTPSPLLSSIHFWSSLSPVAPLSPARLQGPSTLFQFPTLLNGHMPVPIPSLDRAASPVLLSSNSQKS
How it was run: as §1

FEV = target: T7, FEV (Homo sapiens, UniProt Q99581 1-238); conditions: protein: recombinant; tags: N-terminal GST; dsDNA, one strand shown
T7 sequence: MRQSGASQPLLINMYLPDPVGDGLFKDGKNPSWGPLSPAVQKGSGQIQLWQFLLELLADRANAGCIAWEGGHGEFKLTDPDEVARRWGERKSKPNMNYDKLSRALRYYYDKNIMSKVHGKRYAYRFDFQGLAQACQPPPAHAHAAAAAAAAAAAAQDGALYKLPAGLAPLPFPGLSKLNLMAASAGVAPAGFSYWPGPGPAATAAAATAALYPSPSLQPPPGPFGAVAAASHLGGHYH
How it was run: as §1

ETV5 = ETV5 (Homo sapiens, UniProt P41161 1-510); conditions: protein: recombinant; tags: N-terminal GST; dsDNA, one strand shown
How it was run: as §1

HSF1 = HSF1 (Homo sapiens, UniProt Q00613 1-529); conditions: protein: recombinant; tags: N-terminal GST; chain copies: 3; dsDNA, one strand shown
How it was run: as §1

SPIC = target: T8, SPIC (Homo sapiens, UniProt Q8N5J4 1-248); conditions: protein: recombinant; tags: N-terminal GST; dsDNA, one strand shown
T8 sequence: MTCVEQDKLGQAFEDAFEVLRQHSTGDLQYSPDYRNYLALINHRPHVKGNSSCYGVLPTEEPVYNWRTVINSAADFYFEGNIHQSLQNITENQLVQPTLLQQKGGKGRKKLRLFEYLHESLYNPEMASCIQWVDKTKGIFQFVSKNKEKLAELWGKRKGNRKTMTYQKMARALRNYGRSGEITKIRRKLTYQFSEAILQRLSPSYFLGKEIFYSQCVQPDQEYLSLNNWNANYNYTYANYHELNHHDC
How it was run: as §1

ELF4 = ELF4 (Homo sapiens, UniProt Q99607 1-663); conditions: protein: recombinant; tags: N-terminal GST; dsDNA, one strand shown
How it was run: as §1

ELK4 = target: T9, ELK4 (Homo sapiens, UniProt P28324-2 1-405); conditions: protein: recombinant; tags: N-terminal GST; dsDNA, one strand shown
T9 sequence: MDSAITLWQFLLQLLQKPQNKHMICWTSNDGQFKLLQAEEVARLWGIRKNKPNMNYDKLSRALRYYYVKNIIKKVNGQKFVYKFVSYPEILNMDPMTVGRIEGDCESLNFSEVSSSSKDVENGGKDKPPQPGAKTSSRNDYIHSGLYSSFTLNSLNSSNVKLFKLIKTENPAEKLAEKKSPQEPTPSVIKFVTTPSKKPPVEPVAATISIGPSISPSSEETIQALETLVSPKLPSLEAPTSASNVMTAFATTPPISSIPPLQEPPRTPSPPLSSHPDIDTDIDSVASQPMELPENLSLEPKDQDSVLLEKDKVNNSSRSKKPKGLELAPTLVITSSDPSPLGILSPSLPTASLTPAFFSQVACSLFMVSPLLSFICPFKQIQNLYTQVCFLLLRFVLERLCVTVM
How it was run: as §1

ETV2 = target: T10, ETV2 (Homo sapiens, UniProt O00321 1-342); conditions: protein: recombinant; tags: N-terminal GST; dsDNA, one strand shown
T10 sequence: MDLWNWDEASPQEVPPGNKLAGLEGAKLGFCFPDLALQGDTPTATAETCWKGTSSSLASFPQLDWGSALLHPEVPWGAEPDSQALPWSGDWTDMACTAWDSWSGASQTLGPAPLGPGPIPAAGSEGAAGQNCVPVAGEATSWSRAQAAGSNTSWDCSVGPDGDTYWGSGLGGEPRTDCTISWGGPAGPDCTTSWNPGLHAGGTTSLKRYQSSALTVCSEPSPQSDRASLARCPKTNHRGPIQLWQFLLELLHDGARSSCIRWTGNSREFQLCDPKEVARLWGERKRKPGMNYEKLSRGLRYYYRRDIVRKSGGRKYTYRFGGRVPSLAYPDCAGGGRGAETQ
How it was run: as §1

ELF3 = target: T11, ELF3 (Homo sapiens, UniProt P78545 1-371); conditions: protein: recombinant; tags: N-terminal GST; dsDNA, one strand shown
T11 sequence: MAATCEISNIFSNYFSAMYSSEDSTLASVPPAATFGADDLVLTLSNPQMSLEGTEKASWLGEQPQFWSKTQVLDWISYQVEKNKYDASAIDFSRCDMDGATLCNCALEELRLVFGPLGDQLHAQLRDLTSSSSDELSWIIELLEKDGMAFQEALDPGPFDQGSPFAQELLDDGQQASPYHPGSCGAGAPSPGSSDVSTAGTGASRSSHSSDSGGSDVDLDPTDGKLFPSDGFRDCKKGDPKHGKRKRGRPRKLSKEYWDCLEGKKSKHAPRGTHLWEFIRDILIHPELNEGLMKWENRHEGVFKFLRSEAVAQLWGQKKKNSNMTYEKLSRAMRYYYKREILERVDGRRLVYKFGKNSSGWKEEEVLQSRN
How it was run: as §1

ETV1 = ETV1 (Homo sapiens, UniProt P50549 1-477); conditions: protein: recombinant; tags: N-terminal GST; dsDNA, one strand shown
How it was run: as §1

Sequence of ETV1 (P50549 whole entry): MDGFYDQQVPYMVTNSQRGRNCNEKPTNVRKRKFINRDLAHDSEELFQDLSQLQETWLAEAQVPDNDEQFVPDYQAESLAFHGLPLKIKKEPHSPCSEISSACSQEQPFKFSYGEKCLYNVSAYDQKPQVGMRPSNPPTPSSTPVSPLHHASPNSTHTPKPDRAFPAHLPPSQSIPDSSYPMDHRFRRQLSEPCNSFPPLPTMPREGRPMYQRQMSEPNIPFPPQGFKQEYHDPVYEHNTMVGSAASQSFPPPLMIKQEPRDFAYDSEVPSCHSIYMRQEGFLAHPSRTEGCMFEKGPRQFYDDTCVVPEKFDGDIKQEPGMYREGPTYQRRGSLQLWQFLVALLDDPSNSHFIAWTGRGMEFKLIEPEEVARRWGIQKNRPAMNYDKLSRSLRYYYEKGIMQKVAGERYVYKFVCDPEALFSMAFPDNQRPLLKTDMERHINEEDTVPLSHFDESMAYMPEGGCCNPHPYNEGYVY
Sequence of HSF1 (Q00613 whole entry): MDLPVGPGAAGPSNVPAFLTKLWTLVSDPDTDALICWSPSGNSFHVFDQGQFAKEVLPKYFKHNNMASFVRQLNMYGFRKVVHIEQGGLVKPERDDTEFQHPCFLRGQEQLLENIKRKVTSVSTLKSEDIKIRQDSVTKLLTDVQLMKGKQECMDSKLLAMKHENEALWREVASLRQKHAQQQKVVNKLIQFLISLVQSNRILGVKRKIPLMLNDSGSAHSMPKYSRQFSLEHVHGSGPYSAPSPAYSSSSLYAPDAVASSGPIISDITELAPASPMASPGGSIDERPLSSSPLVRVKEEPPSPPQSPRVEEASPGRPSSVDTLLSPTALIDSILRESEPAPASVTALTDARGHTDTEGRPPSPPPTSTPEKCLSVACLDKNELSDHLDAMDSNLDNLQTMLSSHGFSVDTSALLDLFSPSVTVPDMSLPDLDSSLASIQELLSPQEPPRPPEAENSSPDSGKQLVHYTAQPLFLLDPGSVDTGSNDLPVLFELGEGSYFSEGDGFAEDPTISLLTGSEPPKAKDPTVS
Sequence of ELF1 (P32519 whole entry): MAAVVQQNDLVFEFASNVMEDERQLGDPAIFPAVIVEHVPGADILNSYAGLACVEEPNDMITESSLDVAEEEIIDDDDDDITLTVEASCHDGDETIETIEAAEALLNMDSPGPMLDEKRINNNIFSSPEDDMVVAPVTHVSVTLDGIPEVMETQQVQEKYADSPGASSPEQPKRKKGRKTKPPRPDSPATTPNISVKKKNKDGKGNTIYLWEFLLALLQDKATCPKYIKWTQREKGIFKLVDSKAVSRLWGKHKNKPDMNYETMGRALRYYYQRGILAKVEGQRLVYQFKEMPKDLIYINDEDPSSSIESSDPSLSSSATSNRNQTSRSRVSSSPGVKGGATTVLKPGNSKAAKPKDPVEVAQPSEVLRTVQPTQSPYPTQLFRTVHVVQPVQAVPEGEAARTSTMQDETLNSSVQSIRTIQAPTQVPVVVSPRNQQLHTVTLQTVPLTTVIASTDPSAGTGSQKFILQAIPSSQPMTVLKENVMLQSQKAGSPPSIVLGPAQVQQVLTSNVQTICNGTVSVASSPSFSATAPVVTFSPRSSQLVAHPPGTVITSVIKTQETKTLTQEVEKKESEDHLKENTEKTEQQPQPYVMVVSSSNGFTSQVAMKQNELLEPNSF
Sequence of ELF4 (Q99607 whole entry): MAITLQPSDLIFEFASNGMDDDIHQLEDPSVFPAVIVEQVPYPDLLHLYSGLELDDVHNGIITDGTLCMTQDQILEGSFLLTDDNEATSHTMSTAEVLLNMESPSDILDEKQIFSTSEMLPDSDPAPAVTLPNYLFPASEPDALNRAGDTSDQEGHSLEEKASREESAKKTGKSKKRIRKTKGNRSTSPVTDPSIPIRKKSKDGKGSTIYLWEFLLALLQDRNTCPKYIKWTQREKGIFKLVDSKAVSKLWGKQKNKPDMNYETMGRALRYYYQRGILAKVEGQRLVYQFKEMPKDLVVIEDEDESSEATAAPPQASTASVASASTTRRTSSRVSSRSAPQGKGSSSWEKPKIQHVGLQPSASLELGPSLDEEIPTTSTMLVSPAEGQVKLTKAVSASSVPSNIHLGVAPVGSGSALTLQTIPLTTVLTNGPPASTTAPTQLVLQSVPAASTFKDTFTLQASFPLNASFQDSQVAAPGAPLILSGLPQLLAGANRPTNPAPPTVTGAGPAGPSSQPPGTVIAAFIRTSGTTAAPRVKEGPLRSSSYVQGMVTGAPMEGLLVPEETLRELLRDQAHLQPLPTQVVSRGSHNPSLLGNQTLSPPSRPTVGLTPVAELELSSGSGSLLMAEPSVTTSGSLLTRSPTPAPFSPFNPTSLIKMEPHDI
Sequence of ETV5 (P41161 whole entry): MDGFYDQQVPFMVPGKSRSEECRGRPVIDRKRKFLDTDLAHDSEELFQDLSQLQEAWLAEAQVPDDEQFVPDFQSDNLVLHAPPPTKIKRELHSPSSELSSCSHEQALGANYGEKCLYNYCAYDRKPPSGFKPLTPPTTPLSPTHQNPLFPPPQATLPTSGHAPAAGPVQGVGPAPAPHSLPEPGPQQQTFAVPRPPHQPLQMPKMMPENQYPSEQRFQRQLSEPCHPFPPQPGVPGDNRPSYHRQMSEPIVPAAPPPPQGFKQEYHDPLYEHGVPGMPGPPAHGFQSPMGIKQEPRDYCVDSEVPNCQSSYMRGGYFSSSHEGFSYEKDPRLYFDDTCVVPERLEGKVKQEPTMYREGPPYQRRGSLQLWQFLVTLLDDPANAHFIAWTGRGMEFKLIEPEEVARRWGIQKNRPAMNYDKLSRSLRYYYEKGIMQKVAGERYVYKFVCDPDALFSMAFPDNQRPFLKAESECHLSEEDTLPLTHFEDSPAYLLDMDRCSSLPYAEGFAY
Sequence of SPIB (Q01892 whole entry): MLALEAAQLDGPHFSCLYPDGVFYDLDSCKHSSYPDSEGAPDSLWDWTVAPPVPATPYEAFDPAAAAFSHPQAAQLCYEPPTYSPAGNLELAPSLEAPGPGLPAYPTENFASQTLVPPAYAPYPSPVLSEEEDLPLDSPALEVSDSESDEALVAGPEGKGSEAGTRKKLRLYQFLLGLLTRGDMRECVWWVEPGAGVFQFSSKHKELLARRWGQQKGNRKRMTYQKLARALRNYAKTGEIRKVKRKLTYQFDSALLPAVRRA

GACCTC
binding signal (FLI1): 1.22 fold enrichment (6-mer frequency, TF over GST control)
binding signal (ELK1): 1.35 fold enrichment (6-mer frequency, TF over GST control)
binding signal (GABPA): 1.35 fold enrichment (6-mer frequency, TF over GST control)
binding signal (ERG): 1.38 fold enrichment (6-mer frequency, TF over GST control)
binding signal (ELF1): 1.39 fold enrichment (6-mer frequency, TF over GST control)
binding signal (EHF): 1.31 fold enrichment (6-mer frequency, TF over GST control)
binding signal (SPI1): 1.36 fold enrichment (6-mer frequency, TF over GST control)
binding signal (SPIB): 1.42 fold enrichment (6-mer frequency, TF over GST control)
binding signal (ELK3): 1.33 fold enrichment (6-mer frequency, TF over GST control)
binding signal (FEV): 1.41 fold enrichment (6-mer frequency, TF over GST control)
binding signal (ETV5): 1.42 fold enrichment (6-mer frequency, TF over GST control)
binding signal (HSF1): 1.17 fold enrichment (6-mer frequency, TF over GST control)
binding signal (SPIC): 1.18 fold enrichment (6-mer frequency, TF over GST control)
binding signal (ELF4): 1.4 fold enrichment (6-mer frequency, TF over GST control)
binding signal (ELK4): 1.38 fold enrichment (6-mer frequency, TF over GST control)
binding signal (ETV2): 1.51 fold enrichment (6-mer frequency, TF over GST control)
binding signal (ELF3): 1.45 fold enrichment (6-mer frequency, TF over GST control)
binding signal (ETV1): 1.38 fold enrichment (6-mer frequency, TF over GST control)
